Data taken from PubChem BioAssay (NCI).
The panel holds about 79,000 compounds, 15% with a hit somewhere; the sample as a whole holds those more often. Rule as the data show it: active = growth inhibition above about 70%; inactive = the rest.

Tests used:
[1] = NCI Yeast Anticancer Drug Screen. Data for the rad50 strain (AID 155);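 also: 0% = growth of vehicle-only cultures of the same strain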; details: S. cerevisiae rad50 strain growth inhibition; at 50.0 µM; active compounds read high
Outline: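 Genetically altered yeast (DNA repair pathway); compound treatment; growth inhibition vs vehicle ctrl.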

[2] = NCI Yeast Anticancer Drug Screen. Data for the mec2-1 strain (AID 157); details: S. cerevisiae mec2-1 strain, at 50.0 µM, active compounds read high
Outline: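 Using mec2-1 yeast: add compound, measure growth, express inhibition versus vehicle-treated cultures.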

[3] = NCI Yeast Anticancer Drug Screen. Data for the sgs1 mgt1 strain (AID 161);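 also: 0% = growth of cultures given vehicle only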; details: S. cerevisiae sgs1 mgt1 strain, at 50.0 µM, active compounds read high
Outline: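 Growth of a repair-deficient yeast mutant was monitored after compound treatment and expressed as inhibition relative to vehicle-treated cultures.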

[4] = NCI Yeast Anticancer Drug Screen. Data for the cln2 rad14 strain (AID 165);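 also: 0% = growth equal to vehicle treated cultures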; details: S. cerevisiae cln2 rad14 strain, at 50.0 µM, active compounds read high
Outline: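 Yeast strain cln2 rad14, bearing defects in cell cycle control and DNA repair, serves as the test system; values reflect growth inhibition compared with vehicle.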

[5] = NCI Yeast Anticancer Drug Screen. Data for the bub3 strain (AID 167); details: S. cerevisiae bub3 mutant strain, at 50.0 µM, active compounds read high
Outline: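 Yeast carrying a defined mutation is treated with each compound, and growth is compared with that of vehicle-exposed cells to give inhibition.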

[6] = NCI Yeast Anticancer Drug Screen. Data for the mlh1 rad18 strain (AID 175); details: S. cerevisiae mlh1 rad18 strain growth inhibition; at 50.0 µM; active compounds read high
Outline: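 Steps: expose repair-defective yeast to compound; measure growth; express inhibition against vehicle-treated controls.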

Measured: growth inhibition

c1ccc2c(c1)SCCCSCCSCCCS2
inactive: [1] -15.2% | [2] -0.65% | [3] 8.1% | [4] 5.05% | [5] 20.6% | [6] 2.6%

Cn1c(=O)sc2ccccc21
inactive: [1] 19.4% | [2] -18.2% | [3] 14.3% | [4] 15.1% | [5] -8.8% | [6] 25.6%

NC(=S)NNC(=O)c1ccc([N+](=O)[O-])cc1
inactive: [1] 10.4% | [2] 18.9% | [3] -3.1% | [4] -17.9% | [5] 1.35% | [6] 36.9%

CC1=NN(c2nc(N)nc(CN3CCOCC3)n2)C(C)(C)C1
inactive: [1] 30.1% | [2] 3.5% | [3] 17.4% | [4] 20.6% | [5] 5.75% | [6] -2.05%

O=C1OC(c2ccccc2)C=C1Nc1ccccc1 (stereo not drawn)
inactive: [1] 9.55% | [2] 12.4% | [3] -3.05% | [4] -12.1% | [5] 17% | [6] 9.4%

N#CC12CCC(CC1)CC2Cl (stereo not drawn)
inactive: [1] -15.7% | [2] 8.45% | [3] 0.95% | [4] 4.4% | [5] 1.5% | [6] -12.7%

C1CC(CCN2CCOCC2)CCN1
inactive: [1] -16.4% | [2] -46.6% | [3] -17.3% | [4] 9.8% | [5] -2.7% | [6] -8.45%

C=C(C)C(C)(C)/C(C)=N\Nc1ccc([N+](=O)[O-])cc1[N+](=O)[O-]
inactive: [1] -0.15% | [2] -7.6% | [3] 6.2% | [4] -23.5% | [5] -0.15% | [6] -8.75%

O=[N+]([O-])c1ccc(OC(=S)N2CCOCC2)cc1
inactive: [1] -7.05% | [2] 9.3% | [3] -8.3% | [4] 0.15% | [5] -10.2% | [6] -0.65%

COC(=O)[C@@]1(C(C)CC(=O)O)CCCCC1=O (stereo partly drawn)
inactive: [1] -11.6% | [2] -16.4% | [3] -38.2% | [4] -7.35% | [5] -20.8% | [6] -13.2%

CCC(=O)Oc1ccc[nH]c1=O
inactive: [1] 1.8% | [2] 21.2% | [3] 4.95% | [4] 24.6% | [5] 9.95% | [6] 14.2%

CN(C)c1cccc(/C=C(\C#N)c2ccccc2)c1
inactive: [1] 2.85% | [2] 13.8% | [3] 35.5% | [4] 28.8% | [5] 54.1% | [6] 15.2%

O=C(CC(O)(C(F)(F)F)C(F)(F)F)c1cccc(S(=O)(=O)N2CCOCC2)c1
inactive: [1] 7.05% | [2] 5.9% | [3] 8.5% | [4] 8.05% | [5] 0.6% | [6] 22.8%

COc1ccc(/C=C/C(=O)c2cc(C(=O)O)c(OC)cc2OC)cc1OC
inactive: [1] 4% | [2] -6.45% | [3] 22.4% | [4] 14.2% | [5] 17.9% | [6] -20.8%

CSc1nc(=S)c2[nH]c(Cl)nc2[nH]1
inactive: [1] -1.8% | [2] 0.4% | [3] -6.9% | [4] -15.2% | [5] 16.4% | [6] 0.25%

COc1ccc(NC(=S)NN=C(C)c2cccc(C(C)=NNC(=S)Nc3ccc(OC)cc3)n2)cc1
inactive: [1] -26.1% | [2] -23.1% | [3] 5.15% | [4] -15.7% | [5] -14.3% | [6] 1.95%

Cc1nc2ccc(S(=O)(=O)Nc3ccccn3)cc2c(=O)n1NS(=O)(=O)c1ccccn1
inactive: [1] 42.6% | [2] 12.1% | [3] 12% | [4] 22.8% | [5] -14.2% | [6] 26.4%

Cc1ccc(S(=O)(=O)CCS(C)(=O)=O)cc1
inactive: [1] -0.5% | [2] 2.2% | [3] 13.2% | [4] 21.8% | [5] -13.7% | [6] -11.2%

CNS(=O)(=O)c1ccc(C)cc1
inactive: [1] 2.15% | [2] -6% | [3] 0.6% | [4] 3.25% | [5] 0.45% | [6] 0.35%

CCOC(=O)C1=C(C)NC(C)=C(C(=O)OCC)C1c1c(C)noc1C
inactive: [1] 19.6% | [2] 18.6% | [3] 60.7% | [4] 19.3% | [5] 6.95% | [6] 61.4%

CCCn1c(C)nc2cc(C)cc(N)c21
inactive: [1] 19.2% | [2] 20.4% | [3] 11% | [4] -17.4% | [5] -1.15% | [6] 1.7%

O=C(Nc1ccc2[nH]c3c(-c4ccccc4)nccc3c2c1)c1ccccc1[N+](=O)[O-]
inactive: [1] 15.8% | [2] -21.2% | [3] -5.3% | [4] 6.65% | [5] -2.75% | [6] 5.35%

Cc1cccc(N2CC3CC4C=CC3(C2)O4)c1 (stereo not drawn)
inactive: [1] 13.7% | [2] 7.65% | [3] 4.45% | [4] -15.2% | [5] 22.1% | [6] 13.1%

O=C1C(=O)C(c2ccccc2)(c2ccccc2)C(=O)N1c1ccccc1
inactive: [1] 29.6% | [2] 13.2% | [3] 0.9% | [4] 49.6% | [5] 16.4% | [6] -6.7%

C=C(CCCC(=C)C(N)=O)C(N)=O
inactive: [1] -14.4% | [2] -14.5% | [3] -12.1% | [4] 2.55% | [5] -0.85% | [6] -27.4%

C=C1C(=O)O[C@@H]2/C=C(/C)[C@@H](OC(C)=O)C/C=C(\C)C(O)[C@@H](OC(=O)/C(C)=C\C)C12 (stereo partly drawn)
inactive: [1] 17.4% | [2] -0.2% | [3] 22.5% | [4] 9.1% | [5] 12.6% | [6] -50.4%

CCOC(=O)c1cccc(NC(=O)CCl)c1
inactive: [1] 43.2% | [2] 30.1% | [3] 37.6% | [4] 26% | [5] 39.9% | [6] 49.5%

COC1OC(CO)C(O)C1O (stereo not drawn)
inactive: [1] -25% | [2] -18.8% | [3] 2.55% | [4] -44.4% | [5] -4.85% | [6] -9.25%

CNC(=O)Nc1ccnc(=O)[nH]1
inactive: [1] -10.6% | [2] -1.85% | [3] -6.15% | [4] -28.3% | [5] -9.55% | [6] -8.8%

C#CCN1CCCC1
inactive: [1] -9.4% | [2] -4.35% | [3] -11% | [4] 22.1% | [5] 27.7% | [6] 10.2%

O=C(NCCCCCCNC(=O)OCOC(=O)NCCCCCCNC(=O)Nc1ccc(SCCO)cc1)Nc1ccc(SCCO)cc1
inactive: [1] 15.7% | [2] 12.4% | [3] 16.3% | [4] 21.1% | [5] 27.2% | [6] -36.9%

COc1cccc(C2ON=C(c3ccccc3)N2C23CC4CC(CC(C4)C2)C3)c1 (stereo not drawn)
inactive: [1] 8.5% | [2] -3.4% | [3] -34.2% | [4] -6.7% | [5] 10.1% | [6] 14.9%

Nc1ccccc1S(=O)O
inactive: [1] -4% | [2] 8.55% | [3] 14.9% | [4] 7.7% | [5] -25.9% | [6] 13.1%

CC(/C=C/c1ccccc1)=N\O
inactive: [1] 9.4% | [2] 7.2% | [3] -1.4% | [4] 28.8% | [5] 3.45% | [6] 1.95%

CCOP(=O)(Cc1c(C)cc(Br)c2ccccc12)OCC
inactive: [1] -2.85% | [2] -13.8% | [3] -0.95% | [4] -32.2% | [5] 5.45% | [6] -9.35%

Cc1cccc2c(NCCC[N+](C)(C)[O-])c3c([N+](=O)[O-])ccc(C)c3nc12
inactive: [1] 54.1% | [2] -14.3% | [3] 43.8% | [4] 2.8% | [5] -3.1% | [6] 43%

C=C1C(=O)O[C@H]2[C@H]1[C@@H](OC(=O)C=C(C)C)CC1=C[C@@H](C[C@@]3(C)O[C@@H]23)OC1=O
inactive: [1] -7.45% | [2] -7.55% | [3] 7.4% | [4] 9.85% | [5] -2.6% | [6] 7.85%

[Cl][Pt+2][Cl].[NH-]C1CCCCC1C1CCCCC1[NH-] (stereo not drawn)
inactive: [1] 14.6% | [2] -12.4% | [3] -29.2% | [4] -41.2% | [5] -29.8% | [6] -27.4%
